{"source": "the supplement of paper PMC12819154", "about": "“High-throughput peptide-centric local stability assay extends protein–ligand identification to membrane proteins, tissues and bacteria” (Nature Structural & Molecular Biology, 2025)", "data": [{"compound": "CN[C@@H]1C[C@H]2O[C@@](C)([C@@H]1OC)n1c3ccccc3c3c4c(c5c6ccccc6n2c5c31)C(=O)NC4 [staurosporine]", "assay": "log2 fold change of tryptic peptide abundance, ligand vs vehicle (limited proteolysis) (log2 ratio); higher = more trypsin-susceptible (destabilized)", "details": "ligand concentration: 20 uM; sample: mouse liver crude lysate; replicate design: treated separately", "values": [{"target": "UniProt Q9R233 (peptide sequence: GKGHLLLAATPGLAGR, peptide start residue: 215)", "log2 fold change": -1.39}, {"target": "UniProt P54823 (peptide sequence: LDLKKDNIQAMVIVPTR, peptide start residue: 158)", "log2 fold change": 1.16}, {"target": "UniProt A2ALW5 (peptide sequence: WIYNFNIK, peptide start residue: 263)", "log2 fold change": 0.844}, {"target": "UniProt Q8R1Q8 (peptide sequence: NIDLVYK, peptide start residue: 292)", "sequence (Q8R1Q8 whole entry)": "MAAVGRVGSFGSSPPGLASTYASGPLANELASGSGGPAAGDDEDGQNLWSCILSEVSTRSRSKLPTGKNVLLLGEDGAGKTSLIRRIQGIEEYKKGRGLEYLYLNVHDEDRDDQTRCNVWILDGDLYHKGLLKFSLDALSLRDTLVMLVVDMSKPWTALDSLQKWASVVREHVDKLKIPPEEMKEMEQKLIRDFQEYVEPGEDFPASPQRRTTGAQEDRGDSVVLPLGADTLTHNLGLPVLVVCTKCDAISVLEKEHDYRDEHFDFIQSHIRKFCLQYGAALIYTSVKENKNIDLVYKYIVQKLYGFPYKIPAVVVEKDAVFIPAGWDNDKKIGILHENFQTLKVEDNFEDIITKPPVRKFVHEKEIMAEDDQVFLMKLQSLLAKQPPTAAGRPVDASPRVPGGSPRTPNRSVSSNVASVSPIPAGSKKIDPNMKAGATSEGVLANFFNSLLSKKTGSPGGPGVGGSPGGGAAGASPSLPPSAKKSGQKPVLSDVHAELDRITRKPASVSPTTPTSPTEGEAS", "log2 fold change": 0.28}, {"target": "UniProt Q8C050 (peptide sequence: VLGTGAYGK, peptide start residue: 53)", "log2 fold change": -1.37}, {"target": "UniProt Q9D826 (peptide sequence: INVCYWR, peptide start residue: 224)", "log2 fold change": 0.236}, {"target": "UniProt Q6PGL7 (peptide sequence: RPTSFADELAAR, peptide start residue: 281)", "log2 fold change": -0.483}, {"target": "UniProt Q60648 (peptide sequence: IQSILSSGGK, peptide start residue: 170)", "log2 fold change": -0.484}, {"target": "UniProt O35099 (peptide sequence: YLHDNQIVHR, peptide start residue: 800)", "log2 fold change": -3.12}, {"target": "UniProt P98154 (peptide sequence: GGDPTHFHTVNVAQPVR, peptide start residue: 89)", "sequence (P98154 whole entry)": "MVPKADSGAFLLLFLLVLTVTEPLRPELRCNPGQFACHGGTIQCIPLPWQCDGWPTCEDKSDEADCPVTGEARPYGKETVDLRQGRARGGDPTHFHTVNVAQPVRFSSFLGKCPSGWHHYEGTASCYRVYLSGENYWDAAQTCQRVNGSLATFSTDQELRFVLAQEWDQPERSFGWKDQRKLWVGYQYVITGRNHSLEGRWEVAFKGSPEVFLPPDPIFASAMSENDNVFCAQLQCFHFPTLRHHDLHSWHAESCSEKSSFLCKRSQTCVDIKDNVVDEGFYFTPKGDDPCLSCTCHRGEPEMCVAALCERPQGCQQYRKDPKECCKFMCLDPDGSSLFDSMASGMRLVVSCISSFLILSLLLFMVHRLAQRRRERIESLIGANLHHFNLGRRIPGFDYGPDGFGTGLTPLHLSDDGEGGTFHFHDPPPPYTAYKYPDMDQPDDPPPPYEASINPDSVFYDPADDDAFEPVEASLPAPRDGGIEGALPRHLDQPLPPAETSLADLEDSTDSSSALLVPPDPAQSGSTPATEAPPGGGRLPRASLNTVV", "log2 fold change": -1.16}, {"target": "UniProt Q9QZS5 (peptide sequence: TVAACDLLQGLLHKDQR, peptide start residue: 258)", "sequence (Q9QZS5 whole entry)": "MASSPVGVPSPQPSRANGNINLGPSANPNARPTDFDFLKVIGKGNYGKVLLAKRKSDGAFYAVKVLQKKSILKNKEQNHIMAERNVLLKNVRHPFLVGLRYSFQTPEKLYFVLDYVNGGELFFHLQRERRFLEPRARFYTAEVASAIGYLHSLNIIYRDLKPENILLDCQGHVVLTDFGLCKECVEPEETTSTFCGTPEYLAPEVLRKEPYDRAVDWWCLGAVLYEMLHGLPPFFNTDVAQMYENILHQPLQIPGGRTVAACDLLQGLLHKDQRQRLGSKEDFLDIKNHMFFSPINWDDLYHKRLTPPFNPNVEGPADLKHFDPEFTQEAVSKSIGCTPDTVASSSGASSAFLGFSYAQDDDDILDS", "log2 fold change": -2.7}, {"target": "UniProt Q924L1 (peptide sequence: NLISYVVTK, peptide start residue: 55)", "sequence (Q924L1 whole entry)": "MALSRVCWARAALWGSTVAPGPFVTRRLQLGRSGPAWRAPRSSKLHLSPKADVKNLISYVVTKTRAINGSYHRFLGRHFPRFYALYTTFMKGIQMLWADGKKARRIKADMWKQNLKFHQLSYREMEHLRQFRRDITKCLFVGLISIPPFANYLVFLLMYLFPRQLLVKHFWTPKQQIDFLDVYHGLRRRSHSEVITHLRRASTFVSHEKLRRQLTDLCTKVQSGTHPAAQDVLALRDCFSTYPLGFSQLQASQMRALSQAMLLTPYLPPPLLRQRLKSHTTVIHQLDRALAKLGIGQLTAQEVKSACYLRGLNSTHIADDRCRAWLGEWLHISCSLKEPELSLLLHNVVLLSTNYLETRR", "log2 fold change": 0.543}, {"target": "UniProt P12367 (peptide sequence: IVDVIGEK, peptide start residue: 270)", "log2 fold change": 0.593}, {"target": "UniProt P47802 (peptide sequence: EKYNADYDLSAR, peptide start residue: 77)", "log2 fold change": -0.346}, {"target": "UniProt Q2TBE6 (peptide sequence: RFEAEPLPENTNR, peptide start residue: 276)", "log2 fold change": -2.23}, {"target": "UniProt P56657 (peptide sequence: NHMPYTNAMVHEVQR, peptide start residue: 343)", "log2 fold change": -0.322}, {"target": "UniProt P55264 (peptide sequence: ELFDELVK, peptide start residue: 63)", "log2 fold change": -2.24}, {"target": "UniProt O35945 (peptide sequence: TVAMQISQK, peptide start residue: 491)", "log2 fold change": -0.312}, {"target": "UniProt Q80XL6 (peptide sequence: NLPDSDSEECLVHGDFK, peptide start residue: 206)", "sequence (Q80XL6 whole entry)": "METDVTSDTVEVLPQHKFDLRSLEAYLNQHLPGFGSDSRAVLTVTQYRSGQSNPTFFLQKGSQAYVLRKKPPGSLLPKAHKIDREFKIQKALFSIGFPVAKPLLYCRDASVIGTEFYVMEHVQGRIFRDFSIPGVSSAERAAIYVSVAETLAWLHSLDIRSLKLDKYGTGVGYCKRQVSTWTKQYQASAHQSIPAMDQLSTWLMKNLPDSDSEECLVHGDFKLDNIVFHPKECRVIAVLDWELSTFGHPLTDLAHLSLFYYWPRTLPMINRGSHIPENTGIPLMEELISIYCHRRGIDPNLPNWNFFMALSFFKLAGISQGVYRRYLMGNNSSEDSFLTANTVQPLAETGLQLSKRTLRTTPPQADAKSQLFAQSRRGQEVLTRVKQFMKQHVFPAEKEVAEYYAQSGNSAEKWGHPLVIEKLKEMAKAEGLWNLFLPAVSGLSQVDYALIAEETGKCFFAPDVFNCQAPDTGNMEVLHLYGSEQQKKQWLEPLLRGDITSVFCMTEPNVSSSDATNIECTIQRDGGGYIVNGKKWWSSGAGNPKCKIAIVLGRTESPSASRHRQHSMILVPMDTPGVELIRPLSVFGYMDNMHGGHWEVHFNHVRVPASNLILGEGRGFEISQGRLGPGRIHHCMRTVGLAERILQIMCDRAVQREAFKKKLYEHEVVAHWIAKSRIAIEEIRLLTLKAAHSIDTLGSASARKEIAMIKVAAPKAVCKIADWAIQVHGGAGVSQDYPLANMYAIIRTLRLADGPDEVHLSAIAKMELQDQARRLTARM", "log2 fold change": -0.421}, {"target": "UniProt Q99MK8 (peptide sequence: DLKPANILLDEHGHVR, peptide start residue: 317)", "log2 fold change": -0.735}, {"target": "UniProt Q8C9S4 (peptide sequence: QEIEHLK, peptide start residue: 574)", "log2 fold change": -1.24}, {"target": "UniProt Q9DBM2 (peptide sequence: VGIPVVAVESDPKQLDTAKK, peptide start residue: 317)", "sequence (Q9DBM2 whole entry)": "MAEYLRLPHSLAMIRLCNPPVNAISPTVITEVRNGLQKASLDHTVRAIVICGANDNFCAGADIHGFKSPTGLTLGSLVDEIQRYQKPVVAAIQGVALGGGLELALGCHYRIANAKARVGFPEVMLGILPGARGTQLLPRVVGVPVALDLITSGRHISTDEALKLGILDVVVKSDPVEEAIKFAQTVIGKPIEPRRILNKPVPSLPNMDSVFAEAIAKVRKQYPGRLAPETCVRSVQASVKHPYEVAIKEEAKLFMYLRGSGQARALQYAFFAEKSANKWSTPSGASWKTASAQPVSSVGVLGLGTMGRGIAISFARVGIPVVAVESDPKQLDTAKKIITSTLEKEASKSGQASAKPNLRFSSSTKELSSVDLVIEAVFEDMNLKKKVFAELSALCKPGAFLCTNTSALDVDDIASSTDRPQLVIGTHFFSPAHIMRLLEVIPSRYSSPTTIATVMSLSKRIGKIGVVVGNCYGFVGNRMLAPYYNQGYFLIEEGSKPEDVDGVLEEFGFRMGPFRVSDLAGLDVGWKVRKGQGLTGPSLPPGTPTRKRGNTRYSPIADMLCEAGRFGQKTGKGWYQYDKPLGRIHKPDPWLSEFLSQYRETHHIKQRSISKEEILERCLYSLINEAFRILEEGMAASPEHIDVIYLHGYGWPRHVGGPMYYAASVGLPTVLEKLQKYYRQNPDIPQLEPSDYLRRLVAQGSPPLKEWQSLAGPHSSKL", "log2 fold change": 0.344}, {"target": "UniProt Q60772 (peptide sequence: LGNPEIAR, peptide start residue: 47)", "log2 fold change": 0.494}, {"target": "UniProt Q8BX94 (peptide sequence: TALPAPMFTR, peptide start residue: 62)", "log2 fold change": 0.84}, {"target": "UniProt Q9JM52 (peptide sequence: GNALKEDCIAYICR, peptide start residue: 122)", "sequence (Q9JM52 whole entry)": "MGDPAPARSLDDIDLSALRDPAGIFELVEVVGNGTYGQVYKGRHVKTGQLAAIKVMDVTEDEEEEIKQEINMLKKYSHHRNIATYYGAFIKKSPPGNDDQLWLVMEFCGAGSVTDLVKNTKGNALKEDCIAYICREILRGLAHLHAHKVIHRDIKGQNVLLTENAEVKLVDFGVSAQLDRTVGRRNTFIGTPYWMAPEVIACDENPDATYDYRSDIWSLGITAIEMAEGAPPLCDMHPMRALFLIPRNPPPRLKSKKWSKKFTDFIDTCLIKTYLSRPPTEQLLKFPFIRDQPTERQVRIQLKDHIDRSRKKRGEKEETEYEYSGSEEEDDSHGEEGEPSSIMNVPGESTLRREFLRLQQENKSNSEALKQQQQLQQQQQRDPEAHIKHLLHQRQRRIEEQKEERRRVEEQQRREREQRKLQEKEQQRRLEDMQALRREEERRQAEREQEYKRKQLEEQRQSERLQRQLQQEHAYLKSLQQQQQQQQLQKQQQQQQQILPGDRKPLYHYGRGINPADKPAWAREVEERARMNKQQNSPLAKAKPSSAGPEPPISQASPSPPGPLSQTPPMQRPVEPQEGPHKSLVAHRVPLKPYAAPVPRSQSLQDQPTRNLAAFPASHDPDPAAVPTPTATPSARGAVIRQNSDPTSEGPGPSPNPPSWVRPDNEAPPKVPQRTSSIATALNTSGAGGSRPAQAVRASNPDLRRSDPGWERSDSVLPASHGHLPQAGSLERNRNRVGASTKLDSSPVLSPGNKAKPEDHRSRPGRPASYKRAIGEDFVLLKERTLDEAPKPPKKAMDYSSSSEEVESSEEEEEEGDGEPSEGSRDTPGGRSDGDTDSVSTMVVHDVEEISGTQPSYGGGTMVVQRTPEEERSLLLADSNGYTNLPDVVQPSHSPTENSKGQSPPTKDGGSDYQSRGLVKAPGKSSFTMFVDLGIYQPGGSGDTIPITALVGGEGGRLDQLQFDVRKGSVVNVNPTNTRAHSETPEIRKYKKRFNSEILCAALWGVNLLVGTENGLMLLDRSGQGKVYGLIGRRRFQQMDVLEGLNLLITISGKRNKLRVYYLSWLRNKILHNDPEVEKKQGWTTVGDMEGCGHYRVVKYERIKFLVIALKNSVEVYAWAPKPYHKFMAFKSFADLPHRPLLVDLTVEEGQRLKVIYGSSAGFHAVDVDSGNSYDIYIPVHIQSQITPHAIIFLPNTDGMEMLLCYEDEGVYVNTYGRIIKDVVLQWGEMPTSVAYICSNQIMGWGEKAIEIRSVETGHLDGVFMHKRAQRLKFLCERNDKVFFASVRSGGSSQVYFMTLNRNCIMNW", "log2 fold change": -0.672}, {"target": "UniProt P70424 (peptide sequence: VLGSGAFGTVYK, peptide start residue: 719)", "log2 fold change": -1.19}, {"target": "UniProt P48962 (peptide sequence: MMMQSGRK, peptide start residue: 238)", "log2 fold change": 0.293}, {"target": "UniProt O55047 (peptide sequence: YLLLHLLGR, peptide start residue: 408)", "log2 fold change": -1.75}, {"target": "UniProt Q8C0K5 (peptide sequence: GEHTYSGIIHAFK, peptide start residue: 164)", "log2 fold change": 0.837}, {"target": "UniProt O70318 (peptide sequence: RVTPLPFQPQASSHETLNVVEEK, peptide start residue: 654)", "log2 fold change": -0.88}, {"target": "UniProt Q9D0I9 (peptide sequence: GFDILGIKPVQR, peptide start residue: 648)", "log2 fold change": 0.372}, {"target": "UniProt Q9WV55 (peptide sequence: KVAHSDKPGSTSAVSFR, peptide start residue: 205)", "log2 fold change": 0.313}, {"target": "UniProt P02088 (peptide sequence: DFTPAAQAAFQK, peptide start residue: 122)", "log2 fold change": 0.285}, {"target": "UniProt P26443 (peptide sequence: HYSEAAADREDDPNFFK, peptide start residue: 52)", "log2 fold change": 0.262}, {"target": "UniProt P51174 (peptide sequence: SPAHGISLFLVENGMKGFIK, peptide start residue: 225)", "log2 fold change": 0.439}, {"target": "UniProt Q99JT2 (peptide sequence: LADFGVAGQLTDTQIKR, peptide start residue: 156)", "sequence (Q99JT2 whole entry)": "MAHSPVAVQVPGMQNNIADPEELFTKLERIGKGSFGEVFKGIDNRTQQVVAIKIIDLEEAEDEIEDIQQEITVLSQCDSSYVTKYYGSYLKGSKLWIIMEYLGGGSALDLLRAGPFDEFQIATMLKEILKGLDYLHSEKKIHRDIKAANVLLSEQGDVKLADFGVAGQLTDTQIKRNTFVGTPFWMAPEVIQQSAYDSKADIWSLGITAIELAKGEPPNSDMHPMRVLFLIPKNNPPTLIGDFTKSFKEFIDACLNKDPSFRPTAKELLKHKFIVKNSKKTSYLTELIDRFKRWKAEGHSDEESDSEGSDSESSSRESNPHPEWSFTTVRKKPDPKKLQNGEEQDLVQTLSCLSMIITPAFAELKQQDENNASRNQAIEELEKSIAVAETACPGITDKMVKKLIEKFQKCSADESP", "log2 fold change": -0.843}, {"target": "UniProt Q68FL6 (peptide sequence: GIGVFGDMAK, peptide start residue: 601)", "log2 fold change": 0.564}]}]}
